Source: PubChem BioAssay AID504773 (Broad Institute, 2011)
Entries with a potency or affinity are not part of this list. Calls of active or inactive are those of the source.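 The calls were made as follows: active = polarization signal falls with dose and the fitted half-maximal concentration is at or below ten times the sample's top valid dose; inconclusive = flat curve at 30 to 70% inhibition, or poor fit; inactive = signal rises, flat within 30%, or potency beyond limit.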

Target: Golgi-associated PDZ and coiled-coil motif-containing protein (Homo sapiens) (UniProt Q9HD26)
Experiment: potency against CAL PDZ-peptide interaction – biochemical, fluorescence polarization, Cerulean-tagged CAL PDZ, cherry-picks, dose response (AID 504773)
Settings: CAL PDZ-peptide binding, 1 h; series mostly up to 50 µM

outcome, inactive:
CC(=O)NC(Cc1ccccc1)C(C)=O (configuration not stated), CCn1ncc(Br)c1C(=O)Nc1cccc(F)c1, O=C(NCC1CCCO1)c1cn(-c2ccccc2)nc1-c1ccc(F)cc1 (configuration not stated), Cc1cccc(N=Nc2c(O)[nH]c3ccc(F)cc23)c1, O=C(CSc1nc2c(sc3ccccc32)c(=O)n1Cc1ccccc1)NCC1CCCO1 (configuration not stated), O=S(=O)(c1cccc2ccccc12)N1CCCCC1, O=C(OCC(=O)N1CCc2ccccc2C1)c1cccnc1Cl, CCOC(=O)NC(=O)COC(=O)CCCSc1nc2ccccc2s1, COc1ccc(C(=O)N2CCCc3ccccc32)cc1Br, CCCCOc1ccc(C(=O)N2CCNC(=O)C2CC(=O)OC(C)C)cc1 (configuration not stated), O=C(Nc1nccs1)c1ccc(F)c(S(=O)(=O)N2CCOCC2)c1, CC(C)CNC(=O)COC(=O)CCC(=O)c1ccc(Cl)cc1, Cc1ccc(S(=O)(=O)N2CCN(C(=O)c3ccccn3)CC2)cc1, CCC(C(=O)NN1C(=O)c2ccccc2C1=O)c1ccccc1 (configuration not stated), NC(=O)C1CCN(c2ncccc2[N+](=O)[O-])CC1, COc1cccc(-c2cccc(NC(=O)C3CCN(Cc4ccc(CO)o4)CC3)c2)c1, CN(C)CCNC(=O)COc1cccc2c1OC(C)(C)C2, CC(C)=Cc1oc2ccc([N+](=O)[O-])cc2c1N1CCOCC1, COCCCNC(=O)c1cc(S(=O)(=O)N2CCOCC2)ccc1SCc1cccc(OC)c1OC, COc1ccc(OC)c(NC(=O)CS(=O)(=O)Cc2ccccc2)c1, FC(F)(F)Oc1ccc(NC(=S)NCCCN2CCOCC2)cc1, CCC(=O)c1ccc(N2CCC(C)CC2)c(F)c1, N#C/C(=C\c1c[nH]c2ccccc12)C(=O)NC1CC1, O=C(/C=C/c1cccs1)Nc1scc(-c2ccccc2)c1C(=O)O, CC1CCN(C(=O)COC(=O)c2cccs2)CC1, O=C(NCc1cccnc1)c1ccc(Cn2c(=S)[nH]c3ccc(Br)cc3c2=O)cc1, CC(C)n1cc(C(=O)N2CCCC(N3CCN(c4ccc(F)cc4)CC3)C2)cn1 (configuration not stated), C/C(=N\NC(=O)C(O)c1ccccc1)c1ccc(Cl)s1 (configuration not stated), CC1CCCCC1NCC(=O)NCc1ccc(F)cc1 (configuration not stated), CC1CCC(NC(=O)C2CCN(c3cnccn3)CC2)CC1 (configuration not stated), CCCSC1=N/C(=C\c2ccc([N+](=O)[O-])o2)C(=O)S1, C/C(CC(=O)Nc1ccc(C)c(Cl)c1)=N\NC(=O)Cc1cnc(N)s1, Nc1ccc(N(CCO)CCO)cc1, c1ccc(CNc2nc(NCc3ccccc3)c3ccccc3n2)cc1, O=C(O)c1ccc(Oc2cc(Oc3ccc(C(=O)O)cc3)cc([N+](=O)[O-])c2)cc1, CN1CCN(c2ccccc2NC(=O)c2ccc(N3CCCC3)c([N+](=O)[O-])c2)CC1, CC(=O)c1ccc(S(=O)(=O)N2CCN(c3ccccc3F)CC2)cc1
